Laboratory results published in PubChem BioAssay.
A number with no mark means an inactive call. Active and inactive are the calls of the source. Cut-off read from the data, not from the text of the source, unless noted: active = inhibition above about 42%; inactive = the rest.

Assays:
[1] = StAR promoter reporter inhibitors, counter-screen for LRH-1 inverse agonist project, cell-based, luminescence, high throughput (AID 651611; in the data active = inhibition above about 28%); conditions: StAR promoter luciferase reporter counterscreen, at 3.6 µM, hits give high values
[2] = molecular target: Nuclear receptor subfamily 5 group A member 2 (Homo sapiens) (UniProt O00482); assay: LRH-1 (NR5A2) inverse agonists, retest, confirmation, cell-based, luminescence (AID 651613); conditions: cell-based LRH-1 luciferase reporter, inverse agonism; at 3.6 µM; hits give high values;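 note: HEK293T cells co-transfected with LRH-1 and StAR promoter luciferase reporter; 0% = vehicle wells and 100% = parental cells lacking receptor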
Nuclear receptor subfamily 5 group A member 2 (Homo sapiens), sequence (O00482 whole entry, looked up): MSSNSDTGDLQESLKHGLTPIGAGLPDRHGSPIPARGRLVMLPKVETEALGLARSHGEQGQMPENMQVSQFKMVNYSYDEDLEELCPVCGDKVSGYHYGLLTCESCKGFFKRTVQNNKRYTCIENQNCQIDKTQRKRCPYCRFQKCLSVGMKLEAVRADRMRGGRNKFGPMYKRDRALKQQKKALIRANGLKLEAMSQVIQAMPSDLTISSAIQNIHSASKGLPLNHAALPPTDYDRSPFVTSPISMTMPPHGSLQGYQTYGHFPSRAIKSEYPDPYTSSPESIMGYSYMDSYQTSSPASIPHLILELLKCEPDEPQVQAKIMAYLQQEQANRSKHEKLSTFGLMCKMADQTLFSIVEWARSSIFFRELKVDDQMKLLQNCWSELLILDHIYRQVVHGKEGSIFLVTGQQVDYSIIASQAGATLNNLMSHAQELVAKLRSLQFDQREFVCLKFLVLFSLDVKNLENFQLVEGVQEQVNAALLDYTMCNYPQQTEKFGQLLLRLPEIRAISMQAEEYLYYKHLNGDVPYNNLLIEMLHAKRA

[3] = molecular target: Steroidogenic factor 1 (Homo sapiens) (UniProt Q13285); assay: SF1 (NR5A1) inverse agonists, counter-screen for LRH-1 inverse agonist project, cell-based, luminescence, high throughput (AID 651614; in the data active = inhibition above about 44%;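 note: cells cotransfected with StAR promoter reporter and SF1 expression vector; 0% = vehicle on cells with receptor and 100% = vehicle on cells lacking receptor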); conditions: cell-based SF1 luciferase reporter, at 3.6 µM, hits give high values
Steroidogenic factor 1 (Homo sapiens), sequence (Q13285 whole entry, looked up, the tested form may be a part): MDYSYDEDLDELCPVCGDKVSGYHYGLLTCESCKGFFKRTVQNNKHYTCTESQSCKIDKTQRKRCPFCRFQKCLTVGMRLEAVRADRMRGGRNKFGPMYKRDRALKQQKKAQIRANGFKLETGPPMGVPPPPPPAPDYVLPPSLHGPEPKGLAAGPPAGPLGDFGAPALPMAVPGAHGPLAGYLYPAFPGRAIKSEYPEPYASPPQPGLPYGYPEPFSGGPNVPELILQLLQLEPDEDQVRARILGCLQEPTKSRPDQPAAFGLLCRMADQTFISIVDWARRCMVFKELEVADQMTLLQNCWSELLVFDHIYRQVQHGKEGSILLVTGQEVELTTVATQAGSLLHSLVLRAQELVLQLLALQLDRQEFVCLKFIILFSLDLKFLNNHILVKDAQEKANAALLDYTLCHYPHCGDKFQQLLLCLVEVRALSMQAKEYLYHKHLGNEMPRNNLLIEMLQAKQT

[4] = VP16 transactivation reporter inhibitors, counter-screen for LRH-1 inverse agonist project, cell-based, luminescence, high throughput (AID 651615; in the data active = inhibition above about 33%); conditions: Gal4-VP16 luciferase reporter cells, at 3.6 µM, hits give high values

Row | Compound | inhibition [1] | inhibition [2] | inhibition [3] | inhibition [4] [%]
1 | O=C(CSc1nnnn1C1CCCC1)Nc1ccc2c(c1)OCCO2 | -0.49% | 44.7% (active) | 42.3% | -30.9
2 | Cn1c(=O)n(C)c2cc(NC(=O)CSc3nnc(-c4ccccc4O)n3-c3ccccc3)ccc21 | 30.1% (active) | 58.8% (active) | 54.8% (active) | -42.1
3 | Cc1nc(C)c(-c2csc(Nc3cccnc3)n2)s1 | -12.1% | 41.5% (active) | 35.4% | -47.9
4 | CCCNC(=O)c1sc2c(c1C(=O)Nc1ccccn1)CCCC2 | -1.58% | 47.1% (active) | 42.7% (active) | 14.3
5 | COc1cc(F)c(C2=CC(=O)CC(C)(C)C2)cc1F | -6.98% | 43.9% (active) | 34.5% | -13.9
6 | CCC(=O)Nc1ccc(NC(=O)CSc2nc3c(c(=O)n(C)c(=O)n3C)n2CC)cc1 | 34.6% (active) | 58.8% (active) | 58.3% (active) | -17.8
7 | CCS(=O)(=O)N1Cc2cc(C(=O)NCC3CC3)nc(-c3cccc(-c4cccnc4)c3)c2[C@@H]1CCO | 8.53% | 47.6% (active) | 41.8% | -27.8
8 | Cc1ccc(-c2nn3c(C)nnc3s2)cc1NC(=O)c1cccs1 | 17.1% | 67.5% (active) | 69.4% (active) | -15.2
9 | COc1ccc(NC(=S)NCCc2ccc(F)cc2)c(OC)c1 | 7.84% | 10.5% | 18.5% | -8.33
